Test systems include T-47D breast; BT-549 breast; MDA-MB-435 melanoma; HCT-116 colon; HCC-2998 colon; KM12 colon; MCF7 breast; SW-620 colon.
Holding throughout (assay): NCI-60 one-dose screen, 48 h (100 = growth as untreated, 0 = no growth, -100 = all killed)
What all share (conditions): 10 µM unless noted

The results in this text go back to PubChem BioAssay (NCI).

About 83,000 compounds went through this panel and 20% of them were active in at least one assay; those are over-represented in the sample as a whole.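 How to read the values: 0–100, growth inhibition (40 = 60% inhibited); 0, no net growth; -100 to 0, cell death (-40 = 40% of starting cells died; -100 = all dead).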 Values without a mark were called inactive. Calls of active or inactive are those of the source. Rule for the calls: active = growth percent below 10; inactive = the rest.

`CC(c1ccccc1)n1ccnc1CO` (stereo unspecified): the growth in the test on T-47D breast was 104%; with BT-549 breast, 113%; with MDA-MB-435 melanoma, 98.4%; in the test on HCT-116 colon, 104%; in the test on HCC-2998 colon, 90.6%; in the test with KM12 colon it was 109%.
Turning to `C=C(C)[C@@H]1CC[C@]2(C=O)CC[C@]3(C)[C@H](CC[C@@H]4[C@@]5(C)CCCNC(C)(C)[C@@H]5CC[C@]43C)[C@@H]12`, the growth in the test on T-47D breast was 57.8%; in the test on BT-549 breast, 88.7%; in the test with MDA-MB-435 melanoma, 66.6%; in the test with MCF7 breast, 30%; with HCT-116 colon, 25.4%; in the test on HCC-2998 colon it was 41.6%. The growth in the test on KM12 colon was 58.6%.
Turning to `Fc1ccc(-n2cc(COc3ncnc4sc5c(c34)CCCC5)nn2)cc1Cl`, the growth in the test with T-47D breast was 95.1%; in the test with BT-549 breast it was 103%; in the test on MDA-MB-435 melanoma it was 99%; in the test with MCF7 breast, 95%; with HCT-116 colon it was 101%; with HCC-2998 colon it was 114%. Further, the growth in the test on KM12 colon is 105%.
As to `CC1(c2ccccc2)NC(=O)N(CC(=O)Nc2cccc(I)c2)C1=O` (stereo unspecified), the growth with T-47D breast is 81.5%; with MDA-MB-435 melanoma, 102%; with SW-620 colon, 92.2%; with MCF7 breast, 85.5%; with HCT-116 colon it was 97.5%; in the test on HCC-2998 colon, 106%. Besides, the growth in the test with KM12 colon was 90.9%.
With `COc1ccc(-c2nc(N/N=C/c3cccc(Br)c3)nc(N3CCOCC3)c2C#N)cc1`, the growth in the test on T-47D breast is 77%; in the test with BT-549 breast, 100%; with MDA-MB-435 melanoma, 87.9%; in the test with MCF7 breast, 59.3%; with HCT-116 colon, 32.9%; in the test on HCC-2998 colon, 75.4%. Further, the growth in the test with KM12 colon was 44.2%.
For `Cn1c(COC(=O)NCCc2ccccn2)nc2c(N3CCOCC3)nc(Cl)nc21`, the growth was -2.17% (active) in the test with T-47D breast; 2.36% (active) in the test with BT-549 breast; -83.3% (active) with MDA-MB-435 melanoma; -43.5% (active) in the test with MCF7 breast; -69.8% (active) with HCT-116 colon; 37.5% in the test with HCC-2998 colon. In the test on KM12 colon, the growth was 44.3%.
`Clc1nc(Cl)c2ncn(CCOCCn3cnc4c(Cl)nc(Cl)nc43)c2n1`: the growth was -53.9% (active) in the test with T-47D breast; -94.1% (active) in the test with BT-549 breast; -90.1% (active) in the test with MDA-MB-435 melanoma; -48.9% (active) in the test on MCF7 breast; -79.7% (active) with HCT-116 colon; -87.5% (active) with HCC-2998 colon. The growth in the test with KM12 colon is -85.9% (active).
`CC(=O)N1c2ccccc2NC2=C(C(=O)N(C)C2(C)C)C1C` (stereo unspecified): the growth was 28.7% in the test on T-47D breast; 69.5% in the test on BT-549 breast; -67.8% (active) with MDA-MB-435 melanoma; 16.4% in the test on MCF7 breast; 24.9% with HCT-116 colon; 60.8% in the test with HCC-2998 colon. Also, the growth with KM12 colon is 19.8%.
Take `CCN(CC)CCCC(C)Nc1c2c(nc3ccc(OC)cc13)CCCC2` (stereo unspecified): the growth was 113% in the test with T-47D breast; 101% in the test on BT-549 breast; 103% in the test with MDA-MB-435 melanoma; 73.6% in the test on HCT-116 colon; 103% in the test with HCC-2998 colon; 106% with KM12 colon.
As to `CCN(CC)CCOC(COc1cc(C)cc(C)c1)COc1cc(C)cc(C)c1`, the growth in the test with T-47D breast was 18.8%; in the test on BT-549 breast, 50.9%; in the test with MDA-MB-435 melanoma, 19.5%; in the test with MCF7 breast it was 17.5%; in the test on HCT-116 colon it was 7.06% (active); with HCC-2998 colon, 16.8%. Further, the growth in the test on KM12 colon is 31.7%.
As to `CN1CCN(c2cc(F)c(NC3=C(Cl)C(=O)c4ncccc4C3=O)c(F)c2)CC1`, the growth in the test on T-47D breast was -32.5% (active); in the test on BT-549 breast it was 80.5%; in the test with MDA-MB-435 melanoma, -75.8% (active); in the test on MCF7 breast it was -58.2% (active); in the test with HCT-116 colon, -69.7% (active); in the test on HCC-2998 colon, 61.9%. Moreover, the growth in the test with KM12 colon was 82.4%.
Take `CCOC(=O)C1=C(C)NC(C)=C(C(=O)OCC)C1c1cc(Br)c(O)c(OC)c1`: the growth in the test with T-47D breast was 43.8%; in the test on BT-549 breast, 15.3%; with MDA-MB-435 melanoma it was -33.7% (active); in the test with MCF7 breast it was 29.3%; in the test on HCT-116 colon, 24.5%; in the test with HCC-2998 colon, 63.6%. The growth in the test on KM12 colon was 23.6%.
As for `Cc1c(C2=CCCCC2)c2ccccn2c1C(=O)c1cccc(S(=O)(=O)N2CCOCC2)c1`, the growth in the test with T-47D breast is 79.3%; in the test with BT-549 breast, 54.8%; in the test with MDA-MB-435 melanoma it was 62.5%; in the test on MCF7 breast, 93.4%; in the test with HCT-116 colon, 43%; with HCC-2998 colon, 82.2%. For the same compound, in the test with KM12 colon, the growth was 72.3%.
In the case of `NC(=O)CN1CCN(c2ccccc2Cl)CC1`, the growth is 96.9% with T-47D breast; 99.2% with BT-549 breast; 103% in the test with MDA-MB-435 melanoma; 102% with MCF7 breast; 100% in the test on HCT-116 colon; 101% in the test with HCC-2998 colon. The growth in the test on KM12 colon was 109%.
On to `COc1cc(NCC(O)CN(CC(C)C)C2CCCC2)c2ncccc2c1` (stereo unspecified), for which the growth with BT-549 breast is 89.5%; in the test on MDA-MB-435 melanoma, 107%; in the test with SW-620 colon, 70.5%; in the test on MCF7 breast it was 24.1%; in the test with HCT-116 colon, 68%; in the test with HCC-2998 colon, 97.3%. The growth in the test with KM12 colon is 87%.
Regarding `CCN(CC)CCCC(Nc1c2ccc(Cl)cc2nc2ccc(OC)cc12)c1ccc(Cl)cc1` (stereo unspecified), the growth in the test with BT-549 breast is 43.4%; with MDA-MB-435 melanoma, -88.2% (active); with SW-620 colon, -75.8% (active); in the test with MCF7 breast it was -73.8% (active); with HCT-116 colon, -88.8% (active); in the test on HCC-2998 colon it was -75.4% (active). For the same compound, the growth in the test on KM12 colon was -56.9% (active).
With `CCCCc1ccc(Nc2nnc(SCC(=O)NC(=O)NCC)s2)cc1`, the growth in the test on T-47D breast is 128%; in the test on MDA-MB-435 melanoma, 104%; in the test on SW-620 colon, 102%; in the test on MCF7 breast, 101%; in the test on HCT-116 colon, 93.6%; with HCC-2998 colon, 105%. The growth with KM12 colon is 102%.
On to `O=C(Nc1cccc(Cl)c1)Oc1c(Br)c(Br)c(Br)c(Br)c1Br`, for which the growth was 79.5% in the test with BT-549 breast; 99.8% with MDA-MB-435 melanoma; 102% in the test on SW-620 colon; 93.9% in the test with MCF7 breast; 80.3% with HCT-116 colon; 94.7% in the test with HCC-2998 colon. Besides, the growth in the test on KM12 colon is 106%.
For the compound `COC(=O)Nc1ccc(NC(=O)OC)cc1`, the growth in the test with BT-549 breast is 84.6%; in the test on MDA-MB-435 melanoma, 101%; with SW-620 colon, 104%; in the test with HCT-116 colon, 83.9%; in the test with KM12 colon, 111%.
Take `Cc1cc(C)c(C=O)c(C)c1`: the growth in the test on BT-549 breast is 91.4%; with MDA-MB-435 melanoma it was 103%; with SW-620 colon, 95%; in the test on MCF7 breast, 106%; with HCT-116 colon it was 83.1%; in the test with HCC-2998 colon, 108%. Besides, the growth in the test with KM12 colon is 105%.
As to `CCNC(=O)c1[nH]cc(-c2ccc(OC)cc2)c1-c1cc(OC)cc(OC)c1`, the growth in the test on BT-549 breast was 90.2%; with MDA-MB-435 melanoma, 84.3%; with SW-620 colon it was 101%; in the test with MCF7 breast, 99.5%; in the test on HCT-116 colon it was 82.3%; in the test with HCC-2998 colon, 102%. Also, the growth with KM12 colon is 89.9%.
As for `CCCCCCCCCCCCCCCCCCOc1ccccc1N`, the growth with BT-549 breast is -5.26% (active); in the test on MDA-MB-435 melanoma, 78.7%; in the test on SW-620 colon, 98.7%; in the test on MCF7 breast, 75.4%; with HCT-116 colon, 44%; in the test on HCC-2998 colon, 88.8%. Also, the growth with KM12 colon is 39.8%.
Consider `COc1ccc(Cl)cc1NC(=O)c1c(NC(=O)C(F)(F)C(F)(F)F)sc2c1CCCCC2`, for which the growth in the test with BT-549 breast was -4.71% (active); in the test with MDA-MB-435 melanoma, 8.76% (active); in the test with SW-620 colon, 12.8%; in the test with MCF7 breast, 4.9% (active); in the test with HCT-116 colon, -0.0954% (active); in the test on HCC-2998 colon, 15.9%. In addition, the growth in the test with KM12 colon is 3.84% (active).
In the case of `COc1cc(NCC(O)CN(CC(C)C)CC(C)C)c2nc(C)ccc2c1` (stereo unspecified), the growth with BT-549 breast was 90.9%; in the test with MDA-MB-435 melanoma, 105%; with SW-620 colon it was 92.7%; in the test with MCF7 breast, -11.4% (active); in the test on HCT-116 colon it was 97.3%; with HCC-2998 colon, 89.9%.
Consider `CCN(CC)S(=O)(=O)c1cccc([N+](=O)[O-])c1`, for which the growth in the test with BT-549 breast is 79.1%; in the test with MDA-MB-435 melanoma it was 99%; with SW-620 colon, 100%; with MCF7 breast it was 103%; in the test on HCT-116 colon, 80.7%; with HCC-2998 colon, 101%. Moreover, in the test on KM12 colon, the growth is 108%.
On to `COc1cc(CNC(=O)CCCCC[P+](c2ccccc2)(c2ccccc2)c2ccccc2)c(OC)c2c1OCO2`, for which the growth with BT-549 breast was 37.8%; in the test with MDA-MB-435 melanoma, 39%; in the test on SW-620 colon, 70.7%; in the test with MCF7 breast it was 67.4%; in the test on HCT-116 colon, 50.4%; in the test with HCC-2998 colon, 57.6%.
